Test results: PubChem BioAssay AID1903 (Southern Research Specialized Biocontainment Screening …, 2009)
The whole screen tested about 310,000 compounds, of which about 1,200 (0.39%) were called active. The rule behind the calls is not given here. Only a sample is shown. Entries with a potency or affinity are not part of this list.

Biological target: Large T antigen (Simian virus 40) (UniProt P03070)
Test: TAg ATPase/helicase activity blockers – biochemical (AID 1903)
Settings: SV40 large T antigen ATPase/helicase inhibition assay; at 20 µM; active compounds read high

Chain of Large T antigen (Simian virus 40) (P03070 whole entry, looked up): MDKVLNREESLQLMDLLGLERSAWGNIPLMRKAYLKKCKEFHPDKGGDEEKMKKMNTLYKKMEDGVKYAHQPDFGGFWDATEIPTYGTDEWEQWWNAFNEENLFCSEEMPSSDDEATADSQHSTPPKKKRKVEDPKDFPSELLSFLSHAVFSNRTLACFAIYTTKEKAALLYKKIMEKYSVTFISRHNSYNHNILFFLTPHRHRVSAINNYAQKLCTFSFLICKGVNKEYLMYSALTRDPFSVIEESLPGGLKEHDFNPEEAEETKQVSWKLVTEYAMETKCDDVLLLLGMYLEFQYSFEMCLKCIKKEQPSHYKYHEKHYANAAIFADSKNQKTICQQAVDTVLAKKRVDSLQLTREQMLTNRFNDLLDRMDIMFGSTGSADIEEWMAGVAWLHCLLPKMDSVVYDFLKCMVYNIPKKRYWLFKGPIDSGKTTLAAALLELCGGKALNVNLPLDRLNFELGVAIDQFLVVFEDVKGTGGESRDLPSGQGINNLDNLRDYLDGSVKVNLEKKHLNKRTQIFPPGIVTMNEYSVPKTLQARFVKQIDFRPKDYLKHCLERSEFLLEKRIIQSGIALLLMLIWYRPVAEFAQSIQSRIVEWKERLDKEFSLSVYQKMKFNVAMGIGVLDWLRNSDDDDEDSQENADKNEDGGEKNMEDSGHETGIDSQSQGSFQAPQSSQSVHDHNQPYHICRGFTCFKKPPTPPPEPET

Row | SMILES | inhibition
1 | O=C(CNC(=O)c1ccc(Br)cc1)OCC(=O)c1ccccc1 | 11.9% (inactive)
2 | Cc1ccc(C(=O)NCC(=O)N2CCN(c3ncccn3)CC2)s1 | -1.43% (inactive)
3 | O=C(NCc1ccco1)C(c1ccncc1)N(C(=O)Cc1cccs1)c1ccccc1 (stereo not given) | 7.67% (inactive)
4 | Cc1cccc(Nc2ncc3c(n2)CC(C)CC3=O)c1 (stereo not given) | 7.64% (inactive)
5 | CCOc1ccccc1NC(=S)N1CCN(c2ccc(OC)cc2)CC1 | 7.58% (inactive)
6 | CCOc1ccccc1NC(=S)N1CCN(c2ccccc2)CC1 | 3.57% (inactive)
7 | CN(Cc1ccco1)S(=O)(=O)c1ccc(CN2C(=O)c3cccnc3C2=O)s1 | 16.5% (inactive)
8 | COc1ccc(N2CCC(CNC(=S)Nc3cccc(OC)c3)C2)cc1 (stereo not given) | 19.4% (inactive)
9 | COc1ccc(N2CCC(CNC(=O)Nc3ccc(Cl)cc3)C2)cc1 (stereo not given) | 21.5% (inactive)
10 | CCOc1ccc(NC(=O)NCC2CCN(c3ccc(OC)cc3)C2)cc1 (stereo not given) | 22.4% (inactive)
11 | COc1ccc(N2CCC(CNC(=O)Nc3ccc(C)c(C)c3)C2)cc1 (stereo not given) | 9.39% (inactive)
12 | CC(C)CN(C(=O)COC(=O)C1CC1)c1c(N)n(Cc2ccccc2)c(=O)[nH]c1=O | 17.3% (inactive)
13 | Cc1c(Cl)cccc1NC(=O)CN1CCC(NC(=O)C2CCCCC2)CC1 | 8.83% (inactive)
14 | NC(=Nc1ccccc1)Nc1ccccc1 | 15.7% (inactive)
15 | CC(=Nc1ccccc1)Nc1ccccc1 | 9.53% (inactive)
16 | COc1cccc(NC(=O)CCC(=O)Nc2cccc(OC)c2)c1 | 11.8% (inactive)
17 | COc1ccc(OCC(=O)Nc2cccc(OC)c2)cc1 | 2.29% (inactive)
18 | NC(=O)C[n+]1cccc(/C=N/O)c1 | 2.56% (inactive)
19 | c1ccc(-c2nn3c(Cn4cnc5ccccc54)nnc3s2)cc1 | -0.363% (inactive)
20 | O=C(O)C(c1ccccc1)N1C(=O)/C(=C/c2cccs2)SC1=S (stereo not given) | 19.8% (inactive)

Row | SMILES | inhibition
21 | CCOc1ccc(/C=C2\SC(=S)N(C(C(=O)O)c3ccccc3)C2=O)cc1OC (stereo not given) | 23.8% (inactive)
22 | COc1cccc(/C=C2\SC(=S)N(C(Cc3ccccc3)C(=O)O)C2=O)c1 (stereo not given) | 33.3% (inactive)
23 | COc1cc(/C=C2\SC(=S)N(C(C(=O)O)c3ccccc3)C2=O)cc(OC)c1OC (stereo not given) | 27.9% (inactive)
24 | CCOc1ccc(/C=C2/SC(=S)N(C(C(=O)O)c3ccccc3)C2=O)cc1OCC (stereo not given) | 19% (inactive)
25 | COc1ccc(/C=C2\SC(=S)N(C(Cc3ccccc3)C(=O)O)C2=O)cc1 (stereo not given) | -3.2% (inactive)
26 | Cc1ccc(NS(=O)(=O)c2cc(C(=O)N(C)C)ccc2C)cc1C | 7.8% (inactive)
27 | CC(=O)Nc1ccc(NC(=O)CCOc2ccccc2C)cc1 | 9.91% (inactive)
28 | O=C(NCCc1nnc2ccc(N3CCCCCC3)nn12)c1ccccc1F | 10% (inactive)
29 | COc1ccc(C(=O)NCC(C)(C)CNC(=O)c2ccc(OC)cc2)cc1 | 11.7% (inactive)
30 | CCN(CC)c1ccc(CN(C(=O)c2ccco2)C2CCS(=O)(=O)C2)cc1 (stereo not given) | 21.8% (inactive)
31 | COC(=O)C1=C(C(=O)OC)[C@@H]2N(C)c3ccc(OC)cc3[C@@]23C[C@@H](C(=O)OC)N(S(=O)(=O)c2ccc([N+](=O)[O-])cc2)C3=N1 | 1.76% (inactive)
32 | CCOC(=O)C1=NN(c2ccc(C)cc2)CC1C(=O)OC (stereo not given) | 7.97% (inactive)
33 | CCOc1cc(C(=O)N[C@@H](C)C(=O)N2CCC3(CC2)NCCc2[nH]cnc23)cc(OCC)c1OCC | 4.98% (inactive)
34 | S=C(NCCN1CCOCC1)N/N=C/c1ccccc1 | 2.2% (inactive)
35 | CCOc1ccc(CNC(=S)N/N=C/c2ccc(OC)c(OC)c2)cc1 | 9.25% (inactive)
36 | COCCCNC(=S)N/N=C/c1ccc(O)cc1 | 46.2% (inactive)
37 | COc1cc(/C=N/NC(=S)NCCN2CCOCC2)cc(OC)c1OC | 12.4% (inactive)
38 | COCCCNC(=S)N/N=C/c1ccccc1O | 12.5% (inactive)
39 | COc1ccc(CNC(=S)N/N=C/c2ccc(OC)c(OC)c2)cc1 | 4.58% (inactive)
40 | Oc1cccc(/C=N/NC(=S)NCCN2CCOCC2)c1O | 50.5% (inactive)

Row | SMILES | inhibition
41 | COc1cc(/C=N/NC(=S)NCCN2CCOCC2)cc(OC)c1O | 30.1% (inactive)
42 | CC(=O)c1cccc(NC(=S)NC(=O)c2ccccc2Br)c1 | 4.36% (inactive)
43 | COCCn1c(-c2ccc(Br)cc2)csc1=Nc1cccnc1 | 8.06% (inactive)
44 | O=C(CN1CCN(C(=O)c2ccco2)CC1)Nc1ccc(Cl)c(S(=O)(=O)N2CCOCC2)c1 | 0.58% (inactive)
45 | O=C(Nn1cnnc1)C(Sc1ccccc1)c1ccccc1 (stereo not given) | 1.32% (inactive)
46 | O=C(NCCF)[C@H]1C[C@@H]1[C@H](NP(=O)(c1ccccc1)c1ccccc1)c1ccccc1 | 3.51% (inactive)
47 | COc1ccc2oc(C(=O)OCC(=O)Nc3ccc(N4CCOCC4)cc3)c(C)c2c1 | 14% (inactive)
48 | CC(C)CCn1c(CN2CC(C)OC(C)C2)nc2c1c(=O)n(C)c(=O)n2C (stereo not given) | 4.84% (inactive)
49 | CC(C)Oc1ccc(Br)cc1/C=N\NC(N)=S | 16% (inactive)
50 | CC(C)NC(=O)c1nn2c(C(F)(F)F)cc(-c3ccco3)nc2c1Cl | 10.7% (inactive)
51 | Cc1nn(-c2cccc(Cl)c2)nc1C(=O)O | 6.68% (inactive)
52 | Cn1c(=O)n(-c2cccc(Cl)c2)c(=O)n1C | 10.7% (inactive)
53 | O=C1Nc2cc(Cl)ccc2Nc2cscc21 | 14.2% (inactive)
54 | CCOc1cc(C(C(=O)NCC2CCCO2)N(C(=O)Cn2nnc3ccccc32)c2ccccc2C)ccc1O (stereo not given) | 9.12% (inactive)
55 | CC(=O)Nc1ccc(NC(=O)/C(=C/c2ccco2)NC(=O)c2ccccc2)cc1 | 14.8% (inactive)
56 | O=C(Nc1ccccc1)/C(=C\c1cccs1)NC(=O)c1ccccc1 | 10.4% (inactive)
57 | Cc1ccc(NC(=O)/C(=C/c2ccncc2)NC(=O)c2ccccc2)cc1 | 13.5% (inactive)
58 | O=C(Nc1ccccc1)/C(=C\c1ccncc1)NC(=O)c1ccccc1 | 5.96% (inactive)
59 | Cc1ccc(NC(=O)/C(=C\c2cccs2)NC(=O)c2ccccc2)cc1 | 3% (inactive)
60 | O=C(Nc1ccc(C(=O)O)cc1)/C(=C\c1ccco1)NC(=O)c1ccccc1 | 7.81% (inactive)
